Measured values: PubChem BioAssay AID485298 (National Center for Advancing Translational Sciences (NCATS), 2010)
Among all 320,000 compounds or so, about 740 (0.23%) were called active. Not shown: some 2% with an inconclusive outcome. Calls come from the whole dose curve; as a rule, active = well fitted activation curve with a large enough effect; inconclusive = small, poorly fitted or top-dose-only effect; inactive = no such curve, though single readings can be large or run the other way. Shown is part of a subset that was picked to be rich in actives. Entries that show only a call come without a potency.

Assay: qHTS Assay for Small Molecule Inhibitors of Mitochondrial Division or Activators of Mitochondrial Fusion; note: nearly all actives have a fitted effect of over 45% in size
Conditions: S. cerevisiae fusion-defective mutant growth rescue, CellTiterGlo 48 h; series mostly up to 46.1 µM
Method in brief: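 Read-out: ATP-based luminescence (CellTiterGlo, 10 min ambient) reporting growth of fusion-defective ts yeast after 48 hours at 37C on glycerol/ethanol YPEG medium in the presence of compound.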
Potency is the fitted concentration of half-maximal effect.

| SMILES | Potency |
| --- | --- |
| COC(=O)c1c(NC(=O)CSc2nncs2)sc2c1CCCCC2 | inactive |
| CCCS(=O)(=O)N1CCCC(C(=O)N2CCN(c3ccccc3)CC2)C1 (stereo not drawn) | inactive |
| Cn1cccc1C1(C(F)(F)F)NCCNC1=O (stereo not drawn) | inactive |
| N#Cc1nc(Cc2cccc3ccccc23)oc1NCc1ccc2c(c1)OCO2 | 11.2 µM (active) |
| CCC(C)(C)n1nnnc1C(c1ccc(OC)c(OC)c1)N1CCN(C(=O)c2ccco2)CC1 (stereo not drawn) | inactive |
| CCCC(C)C(=O)OCC(=O)Nc1c(Br)cc(C)cc1Br (stereo not drawn) | inactive |
| Cc1cc(C)cc(C(=O)OCC(=O)NCCNC(=O)COC(=O)c2cc(C)cc(C)c2)c1 | inactive |
| Cc1ccc2c(N)c(C(=O)c3ccccc3)sc2n1 | inactive |
| Fc1ccc(Cn2nnnc2C(c2cccs2)N2CCCCCC2)cc1 (stereo not drawn) | inactive |
| C=CC1(C)CC(=O)C2(O)C(C)(O1)C(OC(C)=O)C(O)C1C(C)(C)CCC(O)C12C (stereo not drawn) | inactive |
| O=C1C=C(c2cccc(Cl)c2O)C[C@@H](c2ccc(F)cc2)C1 | 11.2 µM (active) |
| O=C(C(NS(=O)(=O)c1cccc2nsnc12)c1ccccc1)N1CCN(c2ccccn2)CC1 (stereo not drawn) | inactive |
| Cc1ccc(S(=O)(=O)N2CCCC(C(=O)N3CCN(C)CC3)C2)cc1 (stereo not drawn) | inactive |
| CC(C)OC(=O)c1c(NC(=O)c2ccco2)sc2c1CCCC2 | inactive |
| O=C1CN(C(=O)CN2C(=O)NC3(CCCCC3)C2=O)c2ccccc2N1 | inactive |
| CC(C)C(=O)Nc1ccc2c3c(cccc13)CC2 | inactive |
| Cc1cccc(C(=O)Nc2ccc(-c3nc4ncccc4o3)cc2C)c1 | inactive |
| CCOC(=O)C1=C(N)N(c2ccc(C)cc2)C2=C(C(=O)CCC2)C1c1cccs1 (stereo not drawn) | 20 µM (active) |
| OCCn1c(-c2ccccc2)csc1=Nc1ccccc1 | 11.2 µM (active) |
| COc1cc(OC)cc(-c2c(-c3cccs3)c3cc(-c4ccc(OC)nc4)ccc3n2C)c1 | inactive |
| CCc1nc2sc(C(=O)O)c(N)c2c2c1CCCC2 | inactive |
| Cc1csc(=NC(=O)c2ccccc2)n1CCO | inactive |
| CCN1C(=O)[C@@H]2[C@@H](c3ccc(-c4cccc(Cl)c4)cc3)N3CCC[C@@]3(C(=O)OC)[C@@H]2C1=O | inactive |
| CCOc1ccc(-n2nc3ccc(NC(=O)c4ccc(OC)c(Cl)c4)cc3n2)cc1 | inactive |
| CCOC(=O)c1cc2c(n(-c3ccc(C)cc3)c1=O)CCCC2=O | inactive |
| CCC1=Nc2cc(C(=O)NCCCOC(C)C)ccc2Sc2ccc(C)cc21 | inactive |
| CN(C)c1nc(N)nc(CSc2nnnn2-c2cccc3ccccc23)n1 | inactive |
| Cn1c(=O)c2c(n3c4ccccc4nc13)NC(=O)CC2c1cccc(Cl)c1 (stereo not drawn) | inactive |
